# ELG1 repair inh: inhibitors of ELG1-dependent DNA repair in HEK293T cells | HEK293T ELG1-luciferase reporter, luminescence, 16 h; DNA damage induced by 5-fluorouridine | Potency, µM (doses to about 46.1 µM), inactives show at the highest dose activity change, negative = inhibition, actives largely listed as inhibitors | 2.3% of 330,000 active | AID 504467; also: potency is read from the fitted curve at half-maximal effect; nearly all actives have a fitted effect of over 55% in size
#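 5-Fluorouridine DNA damage + compound/DMSO, 2,000 cells/well, 16 h, 37 °C/5% CO2. ONE-Glo, 30 min RT, luminescence. Readout = decrease in reporter signal.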
# Gal4-VP16 FLuc: counter-screen for ROR gamma inhibitors: Gal4-VP16 reporter; Potency, µM (highest dose often 53.6 µM), for the others: at the top dose activity, negative = inhibition, actives largely listed as inhibitors; AID 2546; Drosophila S2 Gal4-VP16 UAS-luciferase, luminescence, 20 h; 3.5% of 310,000 active;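 also: Gal4-VP16 expression switched on by copper sulfate through the metallothionein promoter; potency is read from the fitted curve at half-maximal effect; nearly all actives have a fitted effect of over 50% in size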
# RORg inh: ROR gamma (mouse) transcription inhibition; Drosophila S2 Gal4-RORgamma UAS-luciferase reporter, 20 h; Potency, µM (highest dose often 53.6 µM), for inactives: top-dose activity change, negative = inhibition, hits mostly inhibitors; 5.4% of 310,000 active; AID 2551; also: potency is read from the fitted curve at half-maximal effect; nearly all actives have a fitted effect of over 60% in size
# Target sequence (P51450 whole entry, looked up, the tested form may be a part): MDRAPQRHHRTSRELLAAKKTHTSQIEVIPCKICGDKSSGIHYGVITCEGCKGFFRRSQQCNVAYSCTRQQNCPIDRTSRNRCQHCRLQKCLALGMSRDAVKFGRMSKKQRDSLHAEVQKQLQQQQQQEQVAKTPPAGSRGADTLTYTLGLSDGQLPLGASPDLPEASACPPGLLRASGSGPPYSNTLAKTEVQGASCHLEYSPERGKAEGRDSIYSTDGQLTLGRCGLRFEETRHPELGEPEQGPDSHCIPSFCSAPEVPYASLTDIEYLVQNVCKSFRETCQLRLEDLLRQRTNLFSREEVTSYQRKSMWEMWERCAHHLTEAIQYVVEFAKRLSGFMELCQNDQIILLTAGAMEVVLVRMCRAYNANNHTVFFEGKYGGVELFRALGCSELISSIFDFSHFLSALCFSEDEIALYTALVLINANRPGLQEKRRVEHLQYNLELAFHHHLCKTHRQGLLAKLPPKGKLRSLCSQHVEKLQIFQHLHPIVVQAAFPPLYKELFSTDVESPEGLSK
#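 Drosophila Schneider cells stably carrying a metallothionein-driven Gal4 DBD–ROR gamma fusion and a UAS-Photinus luciferase reporter were exposed to compound for 1 hr, then induced with copper sulfate (700 uM final) for 20 hr at ambient temperature before luminescence reading.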
# IL-1B inflam inh: inhibitors of inflammasome signaling (IL-1 beta secretion). THP-1 LPS/ATP IL-1B secretion, AlphaLISA, 16 h; hits give low values. 4.7% of 360,000 active. AID 743279. activity change, % at 57.5 µM; in the data active = activity change below about -50%; inconclusive = mostly about -30% to -49%
#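 Secreted IL-1B measured by AlphaLISA bead assay after 16 h compound exposure of THP-1 cells; compounds (final up to 57.5 uM) added 1 h before LPS (250 ng/mL) and ATP (1.25 mM) stimulation; lower signal means less secretion.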
# TDP1 cell CPT: growth inhibition of DT40 Tdp1-/-;hTDP1 cells with camptothecin (screen for TDP1 inhibitors); chicken DT40 Tdp1-/-;hTDP1 cells + 20 nM CPT, ATP luminescence, 48 h; Potency, µM (highest dose often 46.2 µM), inactives show top-dose activity change, negative = growth inhibition, most hits filed as inhibitors; 12% of 420,000 active; AID 686979; also: potency is read from the fitted curve at half-maximal effect; nearly all actives have a fitted effect of over 55% in size
#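 Cell growth measured by CellTiter-Glo luminescence after a minimum 48 h, 37 C compound exposure with 20 nM CPT in Tdp1-knockout DT40 cells stably expressing hTDP1, seeded 400/well; qHTS titration format.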
# DT40 TDP1 no CPT: qHTS for Inhibitors of human tyrosyl-DNA phosphodiesterase 1 (TDP1): qHTS in cells in absence of CPT | DT40 Tdp1-/- hTDP1 cells, no CPT, ATP luminescence, 48 h | Potency, µM (top dose mostly 46.2 µM), for inactives: top-dose activity change, negative = growth inhibition, hits mostly inhibitors | 15% of 420,000 active | AID 686978, 2013; also: potency is read from the fitted curve at half-maximal effect; nearly all actives have a fitted effect of over 55% in size
#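 DT40 Tdp1-/-;hTDP1 cells, no CPT (DMSO vehicle only), 400 cells/well; compounds pin-transferred; ≥48 hr, 37 °C; CellTiter-Glo 30 min RT dark, luminescence read.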
# Numbers without * were called inactive; ? = inconclusive; nt = no result shown; [ ] = dose if it differs, or a comment. This is a sample that favours compounds with a hit; in the whole collection about 21% have one here. Unless noted, calls follow the shape of the dose curve; as a rule, active = well fitted curve in the direction sought with a large enough effect; inconclusive = small, poorly fitted or top-dose-only effect, or another doubt; inactive = no such curve, though single readings can be large; an effect the other way counts as inactive or inconclusive. % is scaled to controls: 0 for no effect and ±100 for the full control effect.
SMILES,ELG1 repair inh,Gal4-VP16 FLuc,RORg inh,IL-1B inflam inh,TDP1 cell CPT,DT40 TDP1 no CPT
O=C(NCc1ccccc1Cl)c1ccc(Cn2c(=O)c3cccn3c3cccnc32)cc1,nt,nt,nt,nt,-2%,-12%
CN(C)CCCN(Cc1cc2cc3c(cc2[nH]c1=O)OCO3)C(=S)Nc1cccc(Cl)c1,-1%,?,21%,-102*,?,29µM*
Oc1ccc(-c2csc(Nc3ccc4c(c3)OCO4)n2)c(O)c1,nt,nt,nt,-28,-8%,-21%
COc1ccc(C(C[N+](=O)[O-])c2c(-c3ccccc3)cc3ccccn23)cc1OC (stereo unspecified),nt,?,8.9µM*,-16,7.3µM*,15µM*
CCN(CC)c1ccc(/C=C2\SC(N)=NC2=O)cc1,?,23%,7%,-9,-2%,-19%
CCOC(=O)c1ccc(N2C(=O)CC(N(C)CCc3ccc(OC)c(OC)c3)C2=O)cc1 (stereo unspecified),-16%,nt,2%[0.365 µM],4,16µM*,?
COc1ccc(-c2cc(=Nc3ccc(C)cc3)c3ccccc3o2)cc1,?,-18%,0%,?,?,?
COc1ccc(N2CCN(c3cc(C(=O)Nc4cc(OC)c(OC)c(OC)c4)ncn3)CC2)cc1OC,nt,nt,nt,34,15µM*,18µM*
COc1ccc(Nc2nc3ccccc3nc2NS(=O)(=O)c2cccs2)c(OC)c1,?,-1%,0%,0,-23%,-18%
OC1CCCC1NCc1ccnc2cc(Cl)ccc12 (stereo unspecified),nt,nt,nt,-4,?,16µM*
COc1ccc(S(=O)(=O)Oc2ccc(C(=S)N3CCOCC3)cc2OC)cc1,?,-9%,?,-8,?,?
O=C(O)c1cc(-c2ccc(-c3ccc(F)cc3)o2)nc2ccccc12,?,?,?,20,-1%,0%
COc1ccc(CN2C(=O)C(CC(=O)NCCc3ccccn3)CC(C(=O)N3CCOCC3)=C2C)cc1 (stereo unspecified),nt,nt,nt,-14,0%,1%
Cc1ccc(Cn2c(=N)n(CC(O)COc3ccccc3)c3ccccc32)cc1 (stereo unspecified),?,7.1µM*,5µM*,0,18µM*,9.2µM*
C=CC(=O)N1C/C(=C/c2ccc(F)cc2)C(=O)/C(=C\c2ccc(F)cc2)C1,nt,nt,nt,-84*,0.82µM*,-104%
COc1ccc(OCC(=O)NCc2ccc3c(c2)CCN3C(=O)c2ccccc2)cc1,nt,nt,nt,nt,15µM*,13µM*
CN(Cc1cc(Cl)cc(Cl)c1)CC(C(=O)c1ccccc1)c1ccccc1 (stereo unspecified),nt,nt,nt,-79*,6.5µM*,7.3µM*
COc1ccc(CCN2CC(C(=O)Nc3ccccc3F)CC2=O)cc1OC (stereo unspecified),?,nt,nt,16,0%,-12%
Cc1cc(-c2onc(C)c2C(=O)N/N=C/c2ccccc2)no1,-19%,-8%,3%,-1,-10%,-25%
O=C1/C(=C\c2ccc(O)c(O)c2)C(c2ccccc2)=NN1c1ccccc1,-5%,-2%[10 µM],19%,23,?,21µM*
CCOC(=O)c1c(C)oc2nc(C)nc(N3CCN(c4ccccc4F)CC3)c12,nt,nt,nt,nt,15µM*,7.3µM*
CCCC(=O)NCCCc1nc2ccccc2n1C(C)C,0%,-11%,17%,17,?,15µM*
O=C(NCc1ccccc1Br)c1cccc2c1C(=O)c1ccc(N3CCC(Cc4ccccc4)CC3)cc1S2(=O)=O,6%,nt,nt,0,-27%,?
CCCNC(=O)CCc1c(C)nc2nc(-c3cc(OC)cc(OC)c3)nn2c1C,?,-1%,22%,-26,-5%,?
COc1ccc(/C=C/C(=O)C2CC2)cc1Cn1nc(C)c([N+](=O)[O-])c1C,-1%,?,18%,-110*,?,?
SMILES,ELG1 repair inh,Gal4-VP16 FLuc,RORg inh,IL-1B inflam inh,TDP1 cell CPT,DT40 TDP1 no CPT
COc1cccc(/C=N/Nc2c(Cl)cncc2Cl)c1O,?,-12%,15%,-7,-16%,?
Cc1nc2ccccc2n1C(c1cccnc1)c1nc2ccccc2[nH]1 (stereo unspecified),nt,nt,nt,6,13%,-7%
CC1(C(=O)N2CC3(CC(c4cccc(NC(=O)CC(c5ccccc5)c5ccccc5)c4)=NO3)C[C@@H]2C(N)=O)CC1 (stereo partly specified),-14%,4%,-3%,-25,-28%,-29%
Cc1nn(-c2ccc([N+](=O)[O-])cc2)c2c1C(c1cccc(Br)c1)N1C(=N2)C(=O)Nc2ccccc21 (stereo unspecified),?,2%,-20%,3,2.6µM*,3.3µM*
Fc1cc(F)c2nc(N3CCCC3)sc2c1,?,20%,20%,-13,-5%,8%
CCNC(=S)NNC(=O)c1csc2c1CCCC2,-4%,-24%,3.2µM*,-28,-4%,-14%
CN(C)/C(=N\S(=O)(=O)c1ccc(Br)cc1)c1ccccc1,0%,1%,-15%,1,-18%,-9%
CCCNc1nc(N2CCCC2)nc(N2CCCC2)n1,?,23%,-26%,-65*,?,13µM*
CC1Cn2c(C(=O)NCCc3ccc(Cl)cc3)cc3cccc(c32)S1 (stereo unspecified),nt,nt,nt,nt,16µM*,?
O=C(CSCc1ccc(F)cc1)N1CCN(c2ccccc2F)CC1,nt,nt,nt,nt,21µM*,26µM*
Nc1c(N(Cc2ccccc2)C(=O)COc2ccc([N+](=O)[O-])cc2)c(=O)[nH]c(=O)n1Cc1ccccc1,nt,nt,nt,42,5.8µM*,?
O=C(NCCC1CCCCN1S(=O)(=O)c1ccc(F)cc1)C(=O)Nc1ccccc1F (stereo unspecified),?,nt,nt,7,?,26µM*
O=C(c1cccn1-c1nnc(N2CCCC2)s1)N1CCN(c2ccc(Cl)cc2)CC1,nt,nt,nt,nt,21µM*,23µM*
COc1ccc(NC(=O)C2=C(C)Nc3ncnn3C2c2cccn2C)cc1 (stereo unspecified),nt,nt,nt,nt,-4%,-5%
CCC[C@@H]1CCCC/C=C\CCCC(=O)OCCN1C(=O)OC(C)(C)C,25%,nt,nt,-3,?,?
Cc1cc([N+](=O)[O-])ccc1NC(=O)/C=C/c1cccs1,1%,?,?,?,-4%,?
Cc1cccc(-c2cc(NC=O)c3ncc(-c4cccc(C(=O)N(C)C)c4)n3c2)c1,nt,nt,nt,16,?,16µM*
